“And” between values parts separate entries of the source, which are not always exact repeats. Equal values may be shown once. Inconclusive results are not listed. Entries that show only a call come without a potency. A number with no mark means an inactive call. The source made the active and inactive calls. The call rests on the fitted dose curve; in most records, active means well fitted curve in the direction sought with a large enough effect; inconclusive means small, poorly fitted or top-dose-only effect, or another doubt; inactive means no such curve, though single readings can be large; an effect the other way counts as inactive or inconclusive.
Key:
[1] = molecular target: Cellular tumor antigen p53 (Homo sapiens) (UniProt P04637); experiment: Primary qHTS for small molecule compounds that upregulate eGFP-tagged delta133p53alpha (in N-terminal) cells. (AID 2060322); settings: NCI-H358 eGFP-delta133p53alpha fluorescence, 24 h; activation: stronger effect = higher value; further: nearly all actives have a fitted effect of over 75% in size; further: potency means the concentration at half of the fitted maximal effect;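 on activation: cells pre-induced with doxycycline then dosed without doxycycline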
How it was run: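 NCI-H358 cells pre-induced 24 h with 10 ng/ml doxycycline for eGFP-delta133p53alpha, plated dox-free and exposed 24 h at 37C to titrated compounds. Fixed, Hoechst-stained; gated GFP peak intensity by laser scanning cytometry, normalized to DMSO (0%) and 57.5 uM 5-azacytidine (100%).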

[2] = molecular target: Aldehyde dehydrogenase, mitochondrial (Homo sapiens) (UniProt P05091); experiment: qHTS for Inhibitors of the Aldehyde Dehydrogenase Family (ALDH2) Primary screen (AID 2061308); settings: ALDH2 enzyme inhibition qHTS, 1536-well; series mostly up to 56 µM; further: nearly all actives have a fitted effect of over 55% in size
[3] = molecular target: Retinaldehyde dehydrogenase 3 (Homo sapiens) (UniProt P47895); experiment: qHTS for Inhibitors of the Aldehyde Dehydrogenase Family (ALDH1A3) Primary screen (AID 2061315); settings: ALDH inhibition qHTS; series mostly up to 56 µM

Cellular tumor antigen p53 (Homo sapiens), sequence (P04637 whole entry, looked up): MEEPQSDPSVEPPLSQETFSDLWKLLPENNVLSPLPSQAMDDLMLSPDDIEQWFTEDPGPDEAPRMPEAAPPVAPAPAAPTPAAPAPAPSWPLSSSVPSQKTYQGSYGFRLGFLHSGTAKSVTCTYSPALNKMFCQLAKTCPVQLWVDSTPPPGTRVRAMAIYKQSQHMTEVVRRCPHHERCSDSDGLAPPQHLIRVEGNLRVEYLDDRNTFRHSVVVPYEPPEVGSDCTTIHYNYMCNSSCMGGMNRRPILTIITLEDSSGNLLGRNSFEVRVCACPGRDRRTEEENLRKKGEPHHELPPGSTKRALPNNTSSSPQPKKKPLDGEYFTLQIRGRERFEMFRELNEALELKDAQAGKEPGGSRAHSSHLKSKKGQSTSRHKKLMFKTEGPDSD

SMILES | activation [1] | Potency [2] | Potency [3] | Potency [1]
Cc1c(N2C(=O)c3ccc(C(=O)O)cc3C2=O)c(=O)n(-c2ccccc2)n1C | -5% | inactive | inactive | –
COc1cccc(CN(C(=O)CC(C)(C)C)[C@H]2C[C@H](C(=O)N3CCNCC3)N(Cc3ccc4c(c3)OCO4)C2)c1 | 1% | inactive | inactive | –
C=C1[C@@H]2CC[C@@H]3[C@@](CCC4C(C(=O)O)(C(=O)O)C[C@@H](O[C@@H]5O[C@H](CO)[C@@H](O)[C@H](O)[C@H]5OC(=O)CC(C)C)C[C@]43C)(C2)[C@H]1O (stereo partly drawn) | -16% | inactive | inactive | –
CC(C)=CCC[C@](C)(O[C@@H]1O[C@H](CO[C@@H]2OC[C@@H](O)[C@H](O)[C@H]2O)[C@@H](O)[C@H](O)[C@H]1O)[C@H]1CC[C@]2(C)[C@@H]1[C@H](O)C[C@@H]1[C@@]3(C)CC[C@H](O[C@@H]4O[C@H](CO)[C@@H](O)[C@H](O)[C@H]4O[C@@H]4O[C@H](CO)[C@@H](O)[C@H](O)[C@H]4O)C(C)(C)[C@@H]3CC[C@]12C | -8.33% | inactive | inactive | –
C=C1C(=O)O[C@@H]2C[C@@]3(C)C[C@@H](O)C[C@H](C)C3=C[C@H]12 | – | inactive | inactive | 23.9 µM (active)
C=C[C@H]1[C@H](O[C@@H]2O[C@H](CO)[C@@H](O)[C@H](O)[C@H]2O)OC=C(C(=O)OC)[C@H]1CCO | -7.63% | inactive | inactive | –
C=C1CC2C3(C)C(OC(C)=O)CC(=O)OC(C)(C)C3C(O)C(OC(C)=O)C2(C)C2C(=O)OC(C)C(=O)C12C (stereo not drawn) | -19.8% | inactive | inactive | –
FC(F)(F)c1ccc(Nc2nc3ccc(Oc4ccnc(-c5ncc(C(F)(F)F)[nH]5)c4)cc3[nH]2)cc1 | -7.84% and 12.4% | inactive | inactive | –
O=C(O)CCc1cc2ccoc2cc1O[C@@H]1O[C@H](CO)[C@@H](O)[C@H](O)[C@H]1O | 6.11% | inactive | inactive | –
CC1(C)OC[C@H](NC(=O)Nc2ccc(Br)cc2Br)[C@H](c2ccccc2)O1 | – | inactive | inactive | 19 µM (active)
COc1cc(/C=C/C(=O)O[C@H]2C[C@@H]3C(C(=O)O)=CO[C@@H](O[C@@H]4O[C@H](CO)[C@@H](O)[C@H](O)[C@H]4O)[C@@H]3[C@H]2C)ccc1O | -2.29% | inactive | inactive | –
CC1=C2CC(O)(C(C)(C)O)C(O[C@@H]3O[C@H](CO)[C@@H](O)[C@H](O)[C@H]3O)CC(C)C2CC1=O (stereo partly drawn) | -3.05% | inactive | inactive | –
C=C1CCCC2(C)CCC(C(C)(C)OC3OC(C)C(O)C(O)C3OC(=O)/C(C)=C\C)CC12 (stereo not drawn) | -19.8% | inactive | inactive | –
C=C(CCO[C@@H]1O[C@H](CO)[C@@H](O)[C@H](O)[C@H]1O)C(=O)O | -22.3% | inactive | inactive | –
CCCCn1c(-c2ccccc2)nc(-c2ccccc2)c1CN(Cc1ccc2c(c1)OCO2)Cc1ccc2c(c1)OCO2 | -10% | inactive | inactive | –
C=C(CO)C12OC1C1(C)C(=CC2=O)C(O)C(O)CC1C (stereo not drawn) | 17.9% | inactive | inactive | –

SMILES | activation [1] | Potency [2] | Potency [3] | Potency [1]
C=C1C(=O)O[C@@H]2[C@H]1CCC(C)=C(CCC(=O)O)[C@@]2(C)O | -18.3% | inactive | inactive | –
CCCNc1ccc2ncc(-c3ccc4[nH]ncc4c3)n2n1 | – | inactive | inactive | 2.39 µM (active)
CO[C@@H]1CC[C@H](OC[C@]2(COC(=O)c3ccc(C)[nH]3)[C@H](OC(C)=O)CC[C@@]3(C)[C@@H]4CC=C(C)[C@@H](C5=C(O)C(=O)OC5O)[C@]4(C)CC[C@@H]32)O[C@H]1C (stereo partly drawn) | 0% | inactive | inactive | –
CC(=O)c1ccc(O[C@@H]2OC[C@@H](O)[C@H](O)[C@H]2O[C@]2(CO)O[C@H](CO)[C@@H](O)[C@@H]2O)c(O)c1 | -9.92% | inactive | inactive | –
C=C1CCC(OC(C)=O)C2(C)CC3(O)OC(=O)C(C)=C3CC12 (stereo not drawn) | -2.29% | inactive | inactive | –
CC1CCC2(C(=O)OC3OC(CO)C(O)C(O)C3O)CCC3(C)C(=CCC4C5(C)CC(O)C(O)C(C)(C(=O)O)C5CCC43C)C2C1(C)O (stereo not drawn) | -18.3% | inactive | inactive | –
O=c1cc(N2CCN(c3cccc(C(F)(F)F)c3)CC2)[nH]c(=O)n1C1CCCCC1 | 25% | inactive | inactive | –
CCC(C)C(=O)OC1CC(O)C23C4OCC5(C(O)CC2C1(C)C(O)O4)C3C(=O)C(O)C1(C)C(O)(c2ccoc2)CC2OC251 (stereo not drawn) | 5.34% | inactive | inactive | –
CC(C)(C)NS(=O)(=O)c1ccc(-c2ccc3[nH]nc(N)c3c2)cc1 | 0% | inactive | inactive | –
COc1ccccc1NC(=O)OCC1CCN(C(=O)OC(C)(C)C)CC1 | -5.67% | inactive | inactive | –
CC(C)C[C@H](NC(=O)[C@@H]1O[C@H]1C(=O)O)C(=O)NCCCCN=C(N)N | -8.33% | inactive | inactive | –
CC/C=C\[C@H](O)[C@H](O)C1=C(C)C(=O)[C@]2(O1)C(=O)N[C@@](OC)(C(=O)c1ccccc1)[C@@H]2O | -6.87% | inactive | inactive | –
C=C1C(=O)O[C@@H]2C[C@]3(C)[C@@H](CCC(C)=O)[C@@H]3C[C@H]12 | 5.36% | inactive | inactive | –
CCC(CC)C(=O)Nc1sc2c(c1C#N)CCC(C(C)(C)CC)C2 (stereo not drawn) | -3.34% | inactive | inactive | –
O=C(N/N=C/c1ccc(O)c(O)c1)c1cc2ccccc2cc1O | 4.33% | inactive | inactive | –

Source: PubChem BioAssay (NCATS)
